Records with an inconclusive call do not appear. A call without a number means that no potency is given here. Activity calls are given as the source filed them. Unless noted, the call rests on the fitted dose curve; in most records, active means well fitted curve in the direction sought with a large enough effect; inconclusive means small, poorly fitted or top-dose-only effect, or another doubt; inactive means no such curve, though single readings can be large; an effect the other way counts as inactive or inconclusive.
Experiment: qHTS Assay for Identification of Small Molecule Inducers of Hypoxia Response (AID 2120; active means well fitted curve in the direction sought with a large enough effect in the signal ratio, with a control signal flat, not every such curve was filed as active; the % refers to the signal ratio)
Settings: hypoxia response reporter cells, beta-lactamase ratio readout; series mostly up to 104 µM
Method in brief: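 Reporter induction read as the CCF4 blue/green (460nm/530nm) emission ratio after 2.5 h dye loading at room temperature. ME-180 HRE-beta-lactamase cells received titrated compounds for 17 h at 37 degrees Celsius; AC50 values derived.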

Row | SMILES | outcome
1 | CCOCCOC(C)=O | inactive
2 | C1CCC(NC2CCCCC2)CC1 | inactive
3 | O=S(=O)(c1ccc(Cl)cc1)c1ccc(Cl)cc1 | inactive
4 | CCOP(=O)(NC(C)C)Oc1ccc(SC)c(C)c1 (stereo unspecified) | inactive
5 | Cc1cc(O)ccc1Cl | inactive
6 | C=CC(=O)NCNC(=O)C=C | inactive
7 | Nc1ccc(Cl)cc1N | inactive
8 | CCCCOC(=O)c1ccccc1C(=O)OCc1ccccc1 | inactive
9 | O=C(O)C(Cl)Cl | inactive
10 | CC(C)(O)C(=O)Nc1ccc([N+](=O)[O-])c(C(F)(F)F)c1 | inactive
11 | CN(C)NC(=O)CCC(=O)O | inactive
12 | O=C(O)COc1ccccc1 | inactive
13 | O=[N+]([O-])c1c(Cl)c(Cl)cc(Cl)c1Cl | inactive
14 | COc1ccc(C(c2ccc(OC)cc2)C(Cl)(Cl)Cl)cc1 | inactive
15 | O=[N+]([O-])c1cc([N+](=O)[O-])c2ccccc2c1 | inactive
16 | Nc1ccc(Sc2ccc(N)cc2)cc1 | inactive
17 | CCCCC(CC)COC(=O)c1ccccc1C(=O)OCC(CC)CCCC (stereo unspecified) | inactive
18 | c1cc2ccc3cccc4ccc(c1)c2c34 | inactive
19 | OCCCBr | inactive
20 | COC(C)(C)CCCC(C)C/C=C/C(C)=C/C(=O)OC(C)C (stereo unspecified) | inactive
21 | Nc1ccc(Cl)cc1 | inactive
22 | O=[N+]([O-])c1c2ccccc2cc2ccccc12 | inactive

Experiment: Cytometric Cell-Based qHTS for Inhibitors of the mTORC1 Signaling Pathway in MEF (Tsc2-/-, p53-/-) Cells (AID 2660);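 further: percent of cells above a phospho-rpS6 to PI ratio cutoff in each well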
Settings: mTORC1 pathway cytometry; series mostly up to 38.3 µM
Method in brief: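 Tsc2-/-, p53-/- MEFs (empty vector) exposed to compound 24 h at 37 C, fixed, stained with Alexa-488 anti-phospho-rpS6 Ser235/236 and propidium iodide. Acumen laser scanning; phospho-S6/PI ratio thresholded against 7.5 nM rapamycin, reported as % positive cells.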

Row | SMILES | Potency
23 | c1ccc(C2(c3ccccc3)CC2C2=NCCN2)cc1 (stereo unspecified) | inactive
24 | COC(=O)[C@@H](N)CCCN=C(N)N[N+](=O)[O-] | inactive
25 | CC[C@@H](C(N)=O)N1CCCC1=O | inactive
26 | O=C(N[C@H]1CN2CCC1CC2)c1ccc(Cl)cc1 | inactive

Experiment: High Content Imaging Cell-Based qHTS for Inhibitors of the mTORC1 Signaling Pathway in MEF (Tsc2-/-, p53-/-) Cells (AID 2666);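 further: percent of cells scored positive for phospho-rpS6 Ser235/236 immunostaining by imaging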; further: potency means the concentration at half of the fitted maximal effect
Settings: series mostly up to 38.3 µM
Method in brief: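 Inhibition of rpS6 phosphorylation is measured by immunofluorescence imaging in empty-vector Tsc2-/-, p53-/- mouse embryonic fibroblasts after 24 hrs compound exposure at 37 degree Celsius. Results are reported as % positive cells per well.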

Row | SMILES | Potency
27 | c1ccc(C2(c3ccccc3)CC2C2=NCCN2)cc1 (stereo unspecified) | inactive
28 | COC(=O)[C@@H](N)CCCN=C(N)N[N+](=O)[O-] | inactive
29 | CC[C@@H](C(N)=O)N1CCCC1=O | inactive
30 | O=C(N[C@H]1CN2CCC1CC2)c1ccc(Cl)cc1 | inactive
31 | C/C=C(/C)C(=O)O[C@H]1C(C)=C2[C@H]([C@@H]1OC(=O)CCCCCCC)[C@@](C)(OC(C)=O)C[C@H](OC(=O)CCC)[C@@]1(O)[C@H]2OC(=O)[C@@]1(C)O | 26.1 nM (active)

Experiment: High Content Imaging Cell-Based qHTS for Inhibitors of the mTORC1 Signaling Pathway in MEF Cells (AID 2667); further: potency means the concentration at half of the fitted maximal effect
Settings: series mostly up to 38.3 µM
Method in brief: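 Fixed-cell imaging of phospho-S6 (Ser235/236, Alexa-488) after 24 hrs of compound treatment at 37 degree Celsius. Signal was normalized to Hoechst, and thresholds from the highest and lowest wells split cells into % active versus % non-active.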

Row | SMILES | Potency
32 | c1ccc(C2(c3ccccc3)CC2C2=NCCN2)cc1 (stereo unspecified) | inactive
33 | COC(=O)[C@@H](N)CCCN=C(N)N[N+](=O)[O-] | inactive
34 | CC[C@@H](C(N)=O)N1CCCC1=O | inactive
35 | O=C(N[C@H]1CN2CCC1CC2)c1ccc(Cl)cc1 | inactive
36 | C/C=C(/C)C(=O)O[C@H]1C(C)=C2[C@H]([C@@H]1OC(=O)CCCCCCC)[C@@](C)(OC(C)=O)C[C@H](OC(=O)CCC)[C@@]1(O)[C@H]2OC(=O)[C@@]1(C)O | 3.7 nM (active)

— PubChem BioAssay (NCATS)
